Source: PubChem BioAssay (NCATS)
Values without a mark were called inactive. Inconclusive results are not listed. Where a call stands in place of a potency, no number is given. Activity calls are given as the source filed them. Unless noted, calls follow the shape of the dose curve; as a rule, active = well fitted curve in the direction sought with a large enough effect; inconclusive = small, poorly fitted or top-dose-only effect, or another doubt; inactive = no such curve, though single readings can be large; an effect the other way counts as inactive or inconclusive.

Key:
[1] = Cellular Toxicity (caspase-3) BJ (AID 658); conditions: Potency: caspase-3 activation; also: potency is read from the fitted curve at half-maximal effect
Summary of the method: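 Readout: Caspase-Glo 3/7 luminescence increase in BJ cells after 16 hr treatment at 37 °C. Staurosporine and tamoxifen served as positive controls; AC50 values came from Hill modelling of data normalized to DMSO and 10 uM staurosporine.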

[2] = Cellular Toxicity (caspase-3) MRC-5 (AID 659); conditions: Potency: caspase-3 activation; also: potency is read from the fitted curve at half-maximal effect
Summary of the method: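 Concentration-dependent caspase 3/7 activation is measured in human normal lung fibroblasts (MRC-5) following 16-hour treatment. AC50 values come from standard Hill-equation modeling of luminescence normalized to DMSO and 10 uM staurosporine.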

[3] = Cellular Toxicity (caspase-3) SK-N-SH (AID 661); also: potency is read from the fitted curve at half-maximal effect
Summary of the method: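 Human neuroblastoma SK-N-SH, 1500 cells/well, 5 hr pre-incubation, then compound 16 hr, 37 °C. Caspase-Glo 3/7 reagent, 1 hr RT, luminescence. Norm. to DMSO/10 uM staurosporine; Hill-fit AC50.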

[4] = Cellular Toxicity (caspase-3) H-4-II-E (AID 663); conditions: H-4-II-E rat hepatoma, scaled: DMSO 0%, 100 µM tamoxifen 100%; at 92.2 µM (top of the series);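 also: cells exposed to compound for 16 hr before readout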
Summary of the method: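 Apoptosis induction is scored as increased luminescence from caspase 3/7 substrate cleavage in rat hepatoma H-4-II-E cells exposed to compound for 16 hr. Activity is scaled between DMSO and 100 uM tamoxifen.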

[5] = Cellular Toxicity (caspase-3) Hek293 (AID 664); conditions: HEK293 caspase-3 activation, DMSO = 0%, 100 µM tamoxifen = 100%; at 92.2 µM (top of the series);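 also: cells exposed to compound for 16 h at 37 °C before readout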
Summary of the method: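 Cells plated, 5 hr at 37 °C; compounds added; 16 hr at 37 °C; Caspase-Glo 3/7 reagent, 20 min RT; luminescence read. Activation expressed relative to DMSO and 100 uM tamoxifen, AC50 by Hill model.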

[6] = Cellular Toxicity (caspase-3) N2a (AID 665);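 also: compound exposure lasted 16 h at 37 °C before readout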
Summary of the method: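 N2a cells, 1500/well, 5 h settle at 37 °C; cpd 16 h, 37 °C; Caspase-Glo 3/7, 1 h RT; luminescence. Norm: DMSO = 0, 10 uM staurosporine = 100%. AC50, Hill fit.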

[7] = Cellular Toxicity (caspase-3) NIH 3T3 (AID 666);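 also: caspase signal read after 16 h compound exposure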; also: potency is read from the fitted curve at half-maximal effect
Summary of the method: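 Luminescence from aminoluciferin released by caspase-3/7 cleavage of a peptide substrate served as read-out. Mouse fibroblast NIH 3T3 cells were exposed to compounds over a concentration range for 16 hours, and AC50 values came from standard Hill modelling.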

[8] = Cellular Toxicity (caspase-3) Renal Proximal Tubule (AID 667); conditions: Potency: caspase-3 activation;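 also: cells exposed to compound for 16 hours at 37 °C before detection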; also: potency is read from the fitted curve at half-maximal effect
Summary of the method: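 Primary rat proximal tubule cells, 1000/well, 5 h plating at 37 °C, then compound 16 h at 37 °C. Caspase-Glo 3/7 reagent, 1 h RT, luminescence. Normalized to DMSO (basal) and 10 uM staurosporine (100%); Hill-fit AC50.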

[9] = Confirmation and Secondary Assay for Modulators of Hemoglobin Beta Chain Splicing at IVS2 654 locus (AID 910);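 also: HeLa cells stably carrying EGFP split by mutant beta-globin IVS2-654 intron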
Summary of the method: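 Readout: per-well total peak green fluorescence (488 nm ex, 500–520 nm em) from objects 5–250 µm, reflecting correct splicing of an EGFP-654 reporter. Compounds were applied for 2 days at 37 °C to overnight-plated HeLa EGFP-654 cells; controls were DMSO and 500 nM IVS2-654 PNA.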

[10] = qHTS Assay for Identification of Small Molecule Agonists for Hypoxia Response Element Signaling Pathway (AID 914; active = well fitted activation curve with a large enough effect in the signal ratio, with a control signal flat, not every such curve was filed as active; the % refers to the signal ratio); conditions: ME-180 (cervical carcinoma) HRE-bla reporter, beta-lactamase ratio, CoCl2, 17 h; hits give high values
Summary of the method: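 HRE-bla ME-180 cells, overnight plating in Opti-MEM with 0.5% dialyzed FBS; cpd titration + EC50 CoCl2, 17 h, 37 degrees Celsius; CCF4 2.5 h RT; 460/530 nm ratio; AC50.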

[11] = Confirmation and Secondary Assay for Modulators of Hemoglobin Beta Chain Splicing at IVS2 705 locus (AID 930);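 also: HeLa cells stably expressing the EGFP-705 splicing reporter; GFP fluorescence per well restored by corrected splicing of the IVS2-705 intron in EGFP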
Summary of the method: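 Read-out: total peak GFP fluorescence per well (488 nm excitation, 500-520 nm emission) by laser-scanning cytometry. Cells: HeLa EGFP-705 splicing reporter, 2 days compound exposure in Optimem/2% FCS.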

[12] = target: Cytochrome P450 3A4 (Homo sapiens) (UniProt P08684); experiment: qHTS Assay for Activators of Cytochrome P450 3A4 (AID 885); also: nearly all actives have a fitted effect of over 65% in size
Summary of the method: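 20nM CYP3A4 + 25uM Luciferin-PPXE (=KM), 200mM KPO4; cpd 10 min RT; NADPH regen, 60 min RT; stop w/ detection buffer, 20 min; luminescence. Normalized to 57 uM ketoconazole.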

[13] = target: Cytochrome P450 2D6 (Homo sapiens) (UniProt P10635); experiment: qHTS Assay for Inhibitors and Substrates of Cytochrome P450 2D6 (AID 891); also: potency is read from the fitted curve at half-maximal effect; nearly all actives have a fitted effect of over 60% in size
Summary of the method: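 Human CYP2D6 (5 nM) with 30 uM Luciferin-ME EGE (at Km) in 100 mM KPO4, compound preincubated 10 min, then NADPH regeneration system for 60 min at room temperature. Luciferin read by luminescence; normalized to 1.43 uM quinidine.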

[14] = Cell Viability - LYMP2-001 (AID 921); also: nearly all actives have a fitted effect of over 70% in size; also: potency is read from the fitted curve at half-maximal effect
Summary of the method: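 Human lymphoblastoid cells (Coriell), 2500 per well, were preincubated 5 hr at 37 C, then exposed to compounds in complete medium for 24 hr at 37 C. Cellular ATP was read by CellTiter-Glo luminescence; AC50 from Hill fits of concentration-response data.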

[15] = target: Cytochrome P450 3A4 (Homo sapiens) (UniProt P08684); experiment: qHTS Assay for Inhibitors and Substrates of Cytochrome P450 3A4 (AID 884); also: nearly all actives have a fitted effect of over 50% in size
Summary of the method: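 20 nM human CYP3A4 with 25 uM Luciferin-PPXE (at KM) in 200 mM KPO4, preincubated 10 min with compound; NADPH regeneration started a 60 min RT reaction. Luciferin detected by luminescence, normalized to 57 uM ketoconazole as full inhibition.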

[16] = target: Guanine nucleotide-binding protein G(i) subunit alpha-1 (Homo sapiens) (UniProt P63096); experiment: qHTS Assay for Inhibitors of RGS12 GoLoco Motif Activity (Green Fluorophore) (AID 879);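 also: negative values mean loss of peptide binding seen as reduced polarization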
Summary of the method: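 Fluorescence polarization assay: 50 nM Gαi1 with 10 nM FITC-labeled RGS12 GoLoco peptide in 10 mM Tris pH 7.5, 150 mM NaCl, 0.1 mM GDP, 0.05% NP40, 10 min at room temperature with compound.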

Cytochrome P450 3A4 (Homo sapiens), sequence (P08684 whole entry, looked up): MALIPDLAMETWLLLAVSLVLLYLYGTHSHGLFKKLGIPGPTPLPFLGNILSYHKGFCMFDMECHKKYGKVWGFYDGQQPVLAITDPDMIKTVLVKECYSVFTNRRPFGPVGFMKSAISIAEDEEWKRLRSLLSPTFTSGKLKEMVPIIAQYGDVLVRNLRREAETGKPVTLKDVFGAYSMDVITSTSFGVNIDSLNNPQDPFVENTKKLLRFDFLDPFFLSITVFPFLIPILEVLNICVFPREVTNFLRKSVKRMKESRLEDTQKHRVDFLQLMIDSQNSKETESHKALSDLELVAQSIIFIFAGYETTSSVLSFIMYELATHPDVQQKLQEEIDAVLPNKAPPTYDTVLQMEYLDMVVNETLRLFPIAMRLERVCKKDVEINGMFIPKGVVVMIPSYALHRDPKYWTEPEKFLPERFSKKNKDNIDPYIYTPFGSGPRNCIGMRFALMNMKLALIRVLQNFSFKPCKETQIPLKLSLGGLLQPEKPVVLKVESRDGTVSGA
Guanine nucleotide-binding protein G(i) subunit alpha-1 (Homo sapiens), sequence (P63096 whole entry, looked up): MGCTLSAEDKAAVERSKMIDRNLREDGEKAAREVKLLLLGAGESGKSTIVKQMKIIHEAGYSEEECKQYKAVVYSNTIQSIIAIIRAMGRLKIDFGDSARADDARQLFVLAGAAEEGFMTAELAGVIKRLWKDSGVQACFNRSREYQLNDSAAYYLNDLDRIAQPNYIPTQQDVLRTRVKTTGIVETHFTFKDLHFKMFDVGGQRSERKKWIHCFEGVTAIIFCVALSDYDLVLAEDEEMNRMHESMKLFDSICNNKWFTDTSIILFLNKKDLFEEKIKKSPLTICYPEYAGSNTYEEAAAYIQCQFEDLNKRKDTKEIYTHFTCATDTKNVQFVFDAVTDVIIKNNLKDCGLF
Cytochrome P450 2D6 (Homo sapiens), sequence (P10635 whole entry, looked up): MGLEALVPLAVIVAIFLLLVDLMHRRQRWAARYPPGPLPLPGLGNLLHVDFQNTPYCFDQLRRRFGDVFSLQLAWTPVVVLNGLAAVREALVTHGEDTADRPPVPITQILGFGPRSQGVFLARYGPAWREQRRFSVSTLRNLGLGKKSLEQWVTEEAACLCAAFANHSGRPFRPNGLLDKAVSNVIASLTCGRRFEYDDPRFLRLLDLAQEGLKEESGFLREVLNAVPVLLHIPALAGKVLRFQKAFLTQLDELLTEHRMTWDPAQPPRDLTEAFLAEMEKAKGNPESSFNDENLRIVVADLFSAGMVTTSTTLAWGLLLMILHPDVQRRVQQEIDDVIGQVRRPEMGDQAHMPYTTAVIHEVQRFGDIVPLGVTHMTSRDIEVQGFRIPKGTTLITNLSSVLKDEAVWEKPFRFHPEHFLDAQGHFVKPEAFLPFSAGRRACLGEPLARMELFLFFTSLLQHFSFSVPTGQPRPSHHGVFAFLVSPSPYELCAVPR

Q: For `N=C(N)c1ccc(OCCCCCOc2ccc(C(=N)N)cc2)cc1`, which Potency [1] is on record?
A: inactive

Q: And the Potency [2]?
A: inactive

Q: And the Potency [3]?
A: inactive

Q: And the caspase-3 activation [4]?
A: 1.46%

Q: What about the caspase-3 activation [5] of the same compound?
A: 3%

Q: And the outcome [6]?
A: inactive

Q: What about the Potency [7] of the same compound?
A: inactive

Q: What about the Potency [8] of the same compound?
A: inactive

Q: What about the Potency [9] of the same compound?
A: inactive

Q: What about the activation [10] of the same compound?
A: 3.68%

Q: And the Potency [11]?
A: inactive

Q: For `COc1ccc2cc3[n+](cc2c1OC)CCc1cc2c(cc1-3)OCO2`, which Potency [1] is on record?
A: inactive

Q: And the Potency [2]?
A: inactive

Q: And the Potency [3]?
A: inactive

Q: What about the caspase-3 activation [4] of the same compound?
A: 0.864%

Q: What about the caspase-3 activation [5] of the same compound?
A: 4.12%

Q: What about the outcome [6] of the same compound?
A: inactive

Q: And the Potency [7]?
A: inactive

Q: What about the Potency [8] of the same compound?
A: inactive

Q: What about the outcome [12] of the same compound?
A: inactive

Q: And the Potency [13]?
A: 2.51 µM (active)

Q: And the Potency [9]?
A: inactive

Q: And the Potency [14]?
A: 39.8 µM (active)

Q: And the Potency [11]?
A: inactive

Q: With `CN(C)c1ccc(C(=C2C=CC(=[N+](C)C)C=C2)c2ccc(N(C)C)cc2)cc1` as the compound, how does the Potency [1] read?
A: 15.8 µM (active)

Q: What about the Potency [2] of the same compound?
A: 6.31 µM (active)

Q: What about the Potency [3] of the same compound?
A: 10 µM (active)

Q: And the caspase-3 activation [4]?
A: 85.6% (active)

Q: And the Potency [7]?
A: 31.6 µM (active)

Q: And the Potency [8]?
A: 31.6 µM (active)

Q: And the outcome [12]?
A: inactive

Q: And the Potency [9]?
A: inactive

Q: And the Potency [14]?
A: 1.26 µM (active)

Q: What about the Potency [11] of the same compound?
A: inactive

Q: For `CC[C@H](C)C(=O)O[C@H]1C[C@@H](C)C=C2C=C[C@H](C)[C@H](CC[C@@H]3C[C@@H](O)CC(=O)O3)[C@H]21`, which Potency [1] is on record?
A: inactive

Q: What about the Potency [2] of the same compound?
A: inactive

Q: And the Potency [3]?
A: inactive

Q: And the caspase-3 activation [4]?
A: 1.47%

Q: What about the caspase-3 activation [5] of the same compound?
A: -1.73%

Q: And the outcome [6]?
A: inactive

Q: What about the Potency [7] of the same compound?
A: inactive

Q: What about the Potency [14] of the same compound?
A: inactive

Q: For `COc1ccc2c(c1)c(CC(=O)OCC(=O)O)c(C)n2C(=O)c1ccc(Cl)cc1`, which outcome [15] is on record?
A: inactive

Q: And the Potency [9]?
A: inactive

Q: And the Potency [11]?
A: inactive

Q: With `Cc1ccc(S(=O)(=O)N[C@@H](Cc2ccccc2)C(=O)CCl)cc1` as the compound, how does the outcome [16] read?
A: inactive

Q: With `NC(N)=NC(N)=NCCc1ccccc1` as the compound, how does the Potency [1] read?
A: inactive

Q: What about the Potency [2] of the same compound?
A: inactive

Q: And the Potency [3]?
A: inactive

Q: What about the caspase-3 activation [4] of the same compound?
A: 0.291%

Q: What about the caspase-3 activation [5] of the same compound?
A: -0.745%

Q: What about the outcome [6] of the same compound?
A: inactive

Q: And the Potency [7]?
A: inactive

Q: And the Potency [8]?
A: inactive

Q: And the Potency [14]?
A: inactive
